The source of these data is ChEMBL document CHEMBL2218924, “A broad activity screen in support of a chemogenomic map for kinase signalling research and drug discovery” (Biochem J, 2013).

Assay [1] deals with T1, Ephrin type-B receptor 3 (Homo sapiens) (UniProt P54753).
T1 sequence (whole entry): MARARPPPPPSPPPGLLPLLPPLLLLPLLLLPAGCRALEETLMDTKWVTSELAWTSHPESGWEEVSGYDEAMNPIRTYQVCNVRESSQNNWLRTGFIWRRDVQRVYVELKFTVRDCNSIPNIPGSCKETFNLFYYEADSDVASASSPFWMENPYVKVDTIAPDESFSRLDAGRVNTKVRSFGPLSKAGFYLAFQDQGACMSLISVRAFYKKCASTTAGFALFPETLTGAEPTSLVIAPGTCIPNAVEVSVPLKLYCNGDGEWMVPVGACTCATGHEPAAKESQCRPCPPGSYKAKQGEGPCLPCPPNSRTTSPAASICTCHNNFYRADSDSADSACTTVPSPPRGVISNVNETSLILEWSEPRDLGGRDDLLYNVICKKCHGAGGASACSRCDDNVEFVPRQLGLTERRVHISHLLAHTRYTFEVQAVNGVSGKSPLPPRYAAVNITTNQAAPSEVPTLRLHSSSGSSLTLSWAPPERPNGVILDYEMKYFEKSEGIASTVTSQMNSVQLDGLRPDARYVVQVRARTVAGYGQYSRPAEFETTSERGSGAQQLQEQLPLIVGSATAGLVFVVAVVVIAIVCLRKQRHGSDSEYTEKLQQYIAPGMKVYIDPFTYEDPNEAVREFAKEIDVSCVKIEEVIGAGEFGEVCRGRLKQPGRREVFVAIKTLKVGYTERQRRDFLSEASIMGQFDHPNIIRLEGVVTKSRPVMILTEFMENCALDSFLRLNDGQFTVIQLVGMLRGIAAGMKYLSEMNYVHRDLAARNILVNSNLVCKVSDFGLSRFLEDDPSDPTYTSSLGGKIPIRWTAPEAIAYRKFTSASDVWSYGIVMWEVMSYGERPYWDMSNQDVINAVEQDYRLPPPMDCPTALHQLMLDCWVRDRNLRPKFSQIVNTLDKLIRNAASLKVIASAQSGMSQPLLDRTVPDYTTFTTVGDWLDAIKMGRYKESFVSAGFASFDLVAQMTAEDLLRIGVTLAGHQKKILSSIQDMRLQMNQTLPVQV
To be noted: at 10 µM.

In assay [2] the target is T2, Ephrin type-B receptor 4 (Homo sapiens) (UniProt P54760).
T2 sequence (whole entry): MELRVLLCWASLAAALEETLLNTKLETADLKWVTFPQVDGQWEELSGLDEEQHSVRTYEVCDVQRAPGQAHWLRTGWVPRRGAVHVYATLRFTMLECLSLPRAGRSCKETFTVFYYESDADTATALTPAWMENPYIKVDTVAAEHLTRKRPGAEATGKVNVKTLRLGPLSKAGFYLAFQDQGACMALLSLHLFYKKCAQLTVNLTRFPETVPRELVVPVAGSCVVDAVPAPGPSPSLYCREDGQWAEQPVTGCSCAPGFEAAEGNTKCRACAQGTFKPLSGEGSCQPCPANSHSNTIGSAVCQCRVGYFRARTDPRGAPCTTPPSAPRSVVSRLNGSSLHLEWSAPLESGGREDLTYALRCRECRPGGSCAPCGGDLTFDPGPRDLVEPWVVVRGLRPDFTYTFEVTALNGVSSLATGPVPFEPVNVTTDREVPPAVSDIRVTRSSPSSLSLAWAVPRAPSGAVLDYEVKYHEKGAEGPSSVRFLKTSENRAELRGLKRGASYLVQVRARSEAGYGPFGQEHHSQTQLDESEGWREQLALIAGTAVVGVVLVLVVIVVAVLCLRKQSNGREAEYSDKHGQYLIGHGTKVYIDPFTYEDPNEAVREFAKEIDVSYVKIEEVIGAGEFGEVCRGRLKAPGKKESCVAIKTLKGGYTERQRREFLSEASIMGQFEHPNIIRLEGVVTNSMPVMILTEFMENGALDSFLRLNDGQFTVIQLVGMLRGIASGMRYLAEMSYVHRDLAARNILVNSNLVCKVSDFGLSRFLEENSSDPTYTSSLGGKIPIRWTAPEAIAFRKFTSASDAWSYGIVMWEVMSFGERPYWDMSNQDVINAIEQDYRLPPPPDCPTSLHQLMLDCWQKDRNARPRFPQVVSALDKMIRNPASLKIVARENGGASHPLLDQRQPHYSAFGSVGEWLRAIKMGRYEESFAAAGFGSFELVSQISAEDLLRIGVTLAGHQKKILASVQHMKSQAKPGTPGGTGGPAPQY
As to conditions: at 1 µM; call rule not given here.

Assay [3] has as its target T3, Ephrin type-A receptor 3 (Homo sapiens) (UniProt P29320).
T3 sequence (whole entry): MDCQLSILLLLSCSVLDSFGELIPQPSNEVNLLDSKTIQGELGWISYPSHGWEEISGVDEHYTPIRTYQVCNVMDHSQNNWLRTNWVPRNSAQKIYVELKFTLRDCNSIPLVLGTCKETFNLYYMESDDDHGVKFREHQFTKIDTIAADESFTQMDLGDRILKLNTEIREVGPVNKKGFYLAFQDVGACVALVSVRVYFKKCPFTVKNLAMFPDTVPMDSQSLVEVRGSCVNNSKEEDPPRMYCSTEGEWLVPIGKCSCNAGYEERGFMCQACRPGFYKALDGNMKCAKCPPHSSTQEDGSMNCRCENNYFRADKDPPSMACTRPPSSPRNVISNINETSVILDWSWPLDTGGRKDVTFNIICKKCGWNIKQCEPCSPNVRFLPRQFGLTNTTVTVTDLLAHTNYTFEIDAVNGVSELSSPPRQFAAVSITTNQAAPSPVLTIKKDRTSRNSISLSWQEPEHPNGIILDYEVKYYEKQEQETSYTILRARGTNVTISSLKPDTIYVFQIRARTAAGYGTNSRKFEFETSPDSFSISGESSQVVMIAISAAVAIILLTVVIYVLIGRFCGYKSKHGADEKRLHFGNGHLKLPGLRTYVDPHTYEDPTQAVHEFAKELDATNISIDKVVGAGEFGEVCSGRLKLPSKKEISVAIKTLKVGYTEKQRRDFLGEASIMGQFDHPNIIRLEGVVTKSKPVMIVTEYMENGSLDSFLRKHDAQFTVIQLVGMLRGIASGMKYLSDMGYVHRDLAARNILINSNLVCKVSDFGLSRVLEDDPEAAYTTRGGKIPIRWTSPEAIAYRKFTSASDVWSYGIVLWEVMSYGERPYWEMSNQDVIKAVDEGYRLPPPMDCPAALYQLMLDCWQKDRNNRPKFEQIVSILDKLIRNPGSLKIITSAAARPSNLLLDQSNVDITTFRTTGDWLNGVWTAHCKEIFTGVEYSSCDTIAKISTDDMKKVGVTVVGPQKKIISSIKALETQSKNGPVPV
To be noted: at 10 µM.

The target in assay [4] is T2, Ephrin type-B receptor 4 (Homo sapiens). To be noted: at 10 µM.
Assay [5] deals with Receptor tyrosine-protein kinase erbB-4 (Homo sapiens) (UniProt Q15303). As to conditions: at 1 µM.
Receptor tyrosine-protein kinase erbB-4 (Homo sapiens), sequence (Q15303 whole entry): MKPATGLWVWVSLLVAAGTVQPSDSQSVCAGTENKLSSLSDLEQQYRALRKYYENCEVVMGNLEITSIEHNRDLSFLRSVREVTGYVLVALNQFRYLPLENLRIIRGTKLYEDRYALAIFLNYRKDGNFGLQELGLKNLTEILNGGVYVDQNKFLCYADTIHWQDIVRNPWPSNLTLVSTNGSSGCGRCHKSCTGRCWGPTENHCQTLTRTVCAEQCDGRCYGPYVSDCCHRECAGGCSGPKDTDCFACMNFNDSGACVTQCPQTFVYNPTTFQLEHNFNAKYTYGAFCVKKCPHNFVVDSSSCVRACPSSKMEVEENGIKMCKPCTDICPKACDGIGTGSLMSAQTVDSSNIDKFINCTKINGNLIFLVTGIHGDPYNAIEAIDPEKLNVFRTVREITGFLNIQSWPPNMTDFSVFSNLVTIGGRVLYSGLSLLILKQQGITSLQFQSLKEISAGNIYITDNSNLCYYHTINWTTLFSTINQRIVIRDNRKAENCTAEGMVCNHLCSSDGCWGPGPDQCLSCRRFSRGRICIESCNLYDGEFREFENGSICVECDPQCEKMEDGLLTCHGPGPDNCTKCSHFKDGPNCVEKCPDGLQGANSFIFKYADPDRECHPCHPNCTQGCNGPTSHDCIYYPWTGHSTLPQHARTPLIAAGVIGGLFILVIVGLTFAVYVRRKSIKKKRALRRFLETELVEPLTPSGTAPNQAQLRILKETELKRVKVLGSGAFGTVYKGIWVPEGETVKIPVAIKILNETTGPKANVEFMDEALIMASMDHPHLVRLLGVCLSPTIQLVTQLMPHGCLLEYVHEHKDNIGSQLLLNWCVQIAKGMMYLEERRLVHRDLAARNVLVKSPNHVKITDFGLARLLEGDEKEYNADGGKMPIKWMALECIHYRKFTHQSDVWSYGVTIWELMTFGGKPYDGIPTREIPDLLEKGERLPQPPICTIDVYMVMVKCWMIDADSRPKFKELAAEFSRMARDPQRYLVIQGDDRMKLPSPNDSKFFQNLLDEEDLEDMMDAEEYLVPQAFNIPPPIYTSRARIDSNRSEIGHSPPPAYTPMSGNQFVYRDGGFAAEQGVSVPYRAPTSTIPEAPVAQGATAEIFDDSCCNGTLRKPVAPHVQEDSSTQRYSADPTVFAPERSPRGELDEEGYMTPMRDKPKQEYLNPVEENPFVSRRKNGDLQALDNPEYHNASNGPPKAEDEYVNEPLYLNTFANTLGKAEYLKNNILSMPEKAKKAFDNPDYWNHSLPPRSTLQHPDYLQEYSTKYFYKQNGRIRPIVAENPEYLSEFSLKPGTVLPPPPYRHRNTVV
Assay [6] has the same target. To be noted: at 10 µM.
Assay [7] has as its target Ephrin type-A receptor 5 (Homo sapiens) (UniProt P54756). To be noted: at 1 µM.
The target is the same in assay [8]. As to conditions: at 10 µM.
In assay [9] the target is Ephrin type-A receptor 7 (Homo sapiens) (UniProt Q15375). As to conditions: at 1 µM.
Ephrin type-A receptor 7 (Homo sapiens), sequence (Q15375 28-998 limits assumed): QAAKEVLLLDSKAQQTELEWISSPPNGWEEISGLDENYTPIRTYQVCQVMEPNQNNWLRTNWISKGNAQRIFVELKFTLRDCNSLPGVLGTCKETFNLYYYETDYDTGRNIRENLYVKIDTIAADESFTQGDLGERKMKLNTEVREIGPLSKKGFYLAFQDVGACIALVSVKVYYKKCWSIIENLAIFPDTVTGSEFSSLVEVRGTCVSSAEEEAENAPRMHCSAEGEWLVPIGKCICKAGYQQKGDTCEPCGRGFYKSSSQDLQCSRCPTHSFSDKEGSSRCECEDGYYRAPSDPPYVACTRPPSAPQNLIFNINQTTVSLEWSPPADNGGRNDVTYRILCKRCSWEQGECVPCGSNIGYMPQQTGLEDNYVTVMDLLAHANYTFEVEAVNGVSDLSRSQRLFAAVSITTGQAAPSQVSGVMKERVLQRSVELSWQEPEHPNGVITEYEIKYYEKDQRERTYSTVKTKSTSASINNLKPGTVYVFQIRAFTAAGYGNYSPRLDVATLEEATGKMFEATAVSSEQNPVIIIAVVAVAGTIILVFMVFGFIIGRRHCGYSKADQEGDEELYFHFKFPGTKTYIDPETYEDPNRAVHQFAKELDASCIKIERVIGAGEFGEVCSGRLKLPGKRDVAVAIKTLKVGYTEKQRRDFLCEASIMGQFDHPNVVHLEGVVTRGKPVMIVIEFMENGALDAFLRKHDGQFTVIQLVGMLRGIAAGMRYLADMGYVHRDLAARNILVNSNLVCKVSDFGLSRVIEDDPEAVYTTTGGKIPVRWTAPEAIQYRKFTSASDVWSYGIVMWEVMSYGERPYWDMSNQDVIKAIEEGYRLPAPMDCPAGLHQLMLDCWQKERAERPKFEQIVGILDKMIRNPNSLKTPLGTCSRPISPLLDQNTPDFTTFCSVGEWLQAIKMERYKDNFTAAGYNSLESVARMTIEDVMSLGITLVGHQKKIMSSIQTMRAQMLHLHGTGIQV
The target is the same in assay [10]. To be noted: at 10 µM.
Assay [11] addresses T4, Ephrin type-A receptor 8 (Homo sapiens) (UniProt P29322).
T4 sequence (whole entry): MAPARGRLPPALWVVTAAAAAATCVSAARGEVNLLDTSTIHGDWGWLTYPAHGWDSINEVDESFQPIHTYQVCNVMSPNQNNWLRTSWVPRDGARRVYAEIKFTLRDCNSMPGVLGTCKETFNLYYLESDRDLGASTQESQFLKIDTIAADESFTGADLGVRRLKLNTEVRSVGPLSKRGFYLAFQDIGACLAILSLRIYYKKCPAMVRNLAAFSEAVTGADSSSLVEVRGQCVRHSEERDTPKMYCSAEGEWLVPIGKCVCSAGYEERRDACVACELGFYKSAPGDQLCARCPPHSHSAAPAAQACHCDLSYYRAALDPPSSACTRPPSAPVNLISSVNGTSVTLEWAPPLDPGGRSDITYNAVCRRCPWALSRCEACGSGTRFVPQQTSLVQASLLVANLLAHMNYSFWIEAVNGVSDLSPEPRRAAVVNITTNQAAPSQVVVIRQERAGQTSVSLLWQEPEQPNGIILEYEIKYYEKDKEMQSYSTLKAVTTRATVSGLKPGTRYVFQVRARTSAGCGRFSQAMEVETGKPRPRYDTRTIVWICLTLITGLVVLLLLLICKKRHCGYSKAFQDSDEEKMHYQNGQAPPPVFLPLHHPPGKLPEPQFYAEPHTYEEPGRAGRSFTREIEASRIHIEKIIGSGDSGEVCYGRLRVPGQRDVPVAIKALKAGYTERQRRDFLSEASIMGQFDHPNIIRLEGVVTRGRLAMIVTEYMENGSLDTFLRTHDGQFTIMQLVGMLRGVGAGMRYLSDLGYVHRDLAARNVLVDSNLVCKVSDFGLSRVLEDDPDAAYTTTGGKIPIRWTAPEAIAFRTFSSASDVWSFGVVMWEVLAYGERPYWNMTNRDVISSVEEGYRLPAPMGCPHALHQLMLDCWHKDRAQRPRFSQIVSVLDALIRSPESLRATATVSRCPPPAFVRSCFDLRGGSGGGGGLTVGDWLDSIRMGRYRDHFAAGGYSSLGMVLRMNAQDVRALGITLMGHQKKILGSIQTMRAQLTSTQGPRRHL
To be noted: at 1 µM.

Assay [12] concerns the target T4, Ephrin type-A receptor 8 (Homo sapiens). As to conditions: at 10 µM.
The target in assay [13] is Ephrin type-A receptor 4 (Homo sapiens) (UniProt P54764). To be noted: at 1 µM.
Ephrin type-A receptor 4 (Homo sapiens), sequence (P54764 whole entry): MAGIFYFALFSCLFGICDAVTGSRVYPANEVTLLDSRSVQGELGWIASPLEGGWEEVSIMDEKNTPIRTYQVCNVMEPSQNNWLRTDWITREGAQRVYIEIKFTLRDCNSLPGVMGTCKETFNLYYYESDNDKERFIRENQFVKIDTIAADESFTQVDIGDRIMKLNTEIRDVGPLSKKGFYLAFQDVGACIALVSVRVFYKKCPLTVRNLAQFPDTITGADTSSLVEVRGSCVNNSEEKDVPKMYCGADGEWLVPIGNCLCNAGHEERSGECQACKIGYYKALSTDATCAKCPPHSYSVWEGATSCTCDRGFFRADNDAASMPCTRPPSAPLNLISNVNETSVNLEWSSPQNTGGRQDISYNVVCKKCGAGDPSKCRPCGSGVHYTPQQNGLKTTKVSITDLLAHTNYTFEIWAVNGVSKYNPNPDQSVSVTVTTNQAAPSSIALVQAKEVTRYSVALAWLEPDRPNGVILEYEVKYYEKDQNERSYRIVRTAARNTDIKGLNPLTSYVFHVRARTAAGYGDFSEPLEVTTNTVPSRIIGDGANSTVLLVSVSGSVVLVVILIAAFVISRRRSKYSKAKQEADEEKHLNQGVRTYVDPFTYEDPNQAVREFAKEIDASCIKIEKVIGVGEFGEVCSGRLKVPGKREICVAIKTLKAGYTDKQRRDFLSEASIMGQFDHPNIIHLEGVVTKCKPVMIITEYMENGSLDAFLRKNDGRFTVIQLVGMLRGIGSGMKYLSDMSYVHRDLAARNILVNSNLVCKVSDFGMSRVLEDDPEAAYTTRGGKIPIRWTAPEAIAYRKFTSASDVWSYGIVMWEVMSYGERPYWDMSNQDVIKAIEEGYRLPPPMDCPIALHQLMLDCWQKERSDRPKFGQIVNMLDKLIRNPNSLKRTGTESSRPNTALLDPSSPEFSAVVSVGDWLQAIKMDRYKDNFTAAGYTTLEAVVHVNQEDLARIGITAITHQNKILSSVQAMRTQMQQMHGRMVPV
Assay [14] has the same target. To be noted: at 10 µM.
Assay [15] has as its target T5, Ephrin type-B receptor 1 (Homo sapiens) (UniProt P54762).
T5 sequence (whole entry): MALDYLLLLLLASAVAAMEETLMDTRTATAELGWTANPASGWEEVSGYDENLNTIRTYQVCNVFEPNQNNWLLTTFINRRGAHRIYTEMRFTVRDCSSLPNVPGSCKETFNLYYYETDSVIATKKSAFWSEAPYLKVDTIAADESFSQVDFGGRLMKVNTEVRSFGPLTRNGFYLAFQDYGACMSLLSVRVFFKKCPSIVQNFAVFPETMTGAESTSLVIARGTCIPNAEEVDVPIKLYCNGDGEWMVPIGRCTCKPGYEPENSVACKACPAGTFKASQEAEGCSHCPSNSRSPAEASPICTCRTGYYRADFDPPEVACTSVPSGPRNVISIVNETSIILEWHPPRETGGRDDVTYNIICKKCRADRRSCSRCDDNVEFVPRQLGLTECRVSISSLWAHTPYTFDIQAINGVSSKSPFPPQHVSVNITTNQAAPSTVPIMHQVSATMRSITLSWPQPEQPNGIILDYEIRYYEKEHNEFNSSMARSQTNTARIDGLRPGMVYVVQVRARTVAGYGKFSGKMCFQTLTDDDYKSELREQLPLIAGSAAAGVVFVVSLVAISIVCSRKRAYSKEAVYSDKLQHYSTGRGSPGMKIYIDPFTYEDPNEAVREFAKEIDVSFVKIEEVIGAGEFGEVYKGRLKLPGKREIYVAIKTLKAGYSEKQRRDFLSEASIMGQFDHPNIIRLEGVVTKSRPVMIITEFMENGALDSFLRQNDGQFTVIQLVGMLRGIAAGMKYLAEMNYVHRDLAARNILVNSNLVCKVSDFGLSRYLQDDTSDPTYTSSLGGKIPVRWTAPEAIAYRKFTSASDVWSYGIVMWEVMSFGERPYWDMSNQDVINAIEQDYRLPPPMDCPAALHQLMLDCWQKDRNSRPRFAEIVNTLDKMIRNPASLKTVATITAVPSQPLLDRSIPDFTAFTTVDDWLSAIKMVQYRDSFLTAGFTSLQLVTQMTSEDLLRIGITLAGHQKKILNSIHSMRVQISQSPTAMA
As to conditions: at 1 µM.

Assay [16] concerns the target T5, Ephrin type-B receptor 1 (Homo sapiens). To be noted: at 10 µM.
In assay [17] the target is T1, Ephrin type-B receptor 3 (Homo sapiens). To be noted: at 1 µM.
Assay [18] addresses Focal adhesion kinase 1 (Homo sapiens) (UniProt Q05397). As to conditions: at 1 µM.

Ephrin type-A receptor 5 (Homo sapiens), sequence (P54756 whole entry): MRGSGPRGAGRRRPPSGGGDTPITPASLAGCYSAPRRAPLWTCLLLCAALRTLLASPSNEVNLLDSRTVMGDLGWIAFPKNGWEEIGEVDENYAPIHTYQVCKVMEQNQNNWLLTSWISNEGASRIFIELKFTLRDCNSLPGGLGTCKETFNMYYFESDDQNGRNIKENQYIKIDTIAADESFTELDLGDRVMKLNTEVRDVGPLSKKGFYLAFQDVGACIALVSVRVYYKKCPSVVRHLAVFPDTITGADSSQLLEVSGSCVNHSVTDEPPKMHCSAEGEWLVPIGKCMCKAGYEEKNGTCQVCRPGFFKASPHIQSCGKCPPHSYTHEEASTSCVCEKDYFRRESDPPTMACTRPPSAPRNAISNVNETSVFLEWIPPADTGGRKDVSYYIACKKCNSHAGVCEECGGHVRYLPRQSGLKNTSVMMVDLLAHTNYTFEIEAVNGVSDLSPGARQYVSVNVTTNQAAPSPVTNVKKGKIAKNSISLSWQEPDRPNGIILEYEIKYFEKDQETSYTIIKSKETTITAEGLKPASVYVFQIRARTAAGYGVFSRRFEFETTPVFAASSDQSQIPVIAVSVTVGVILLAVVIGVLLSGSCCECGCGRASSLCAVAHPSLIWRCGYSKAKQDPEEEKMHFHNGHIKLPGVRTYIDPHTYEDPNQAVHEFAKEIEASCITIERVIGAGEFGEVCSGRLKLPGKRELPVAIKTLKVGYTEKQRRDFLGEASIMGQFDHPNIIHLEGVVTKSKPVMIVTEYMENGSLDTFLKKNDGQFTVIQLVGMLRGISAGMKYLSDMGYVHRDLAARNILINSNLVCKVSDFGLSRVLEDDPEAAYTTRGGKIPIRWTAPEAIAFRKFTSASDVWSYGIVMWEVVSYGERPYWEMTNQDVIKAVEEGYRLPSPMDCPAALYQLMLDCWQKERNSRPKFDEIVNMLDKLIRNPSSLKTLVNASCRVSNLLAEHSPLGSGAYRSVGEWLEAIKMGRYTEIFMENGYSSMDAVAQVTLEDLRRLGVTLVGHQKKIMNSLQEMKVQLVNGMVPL

Take `CN[C@@H]1C[C@H]2O[C@@](C)([C@@H]1OC)n1c3ccccc3c3c4c(c5c6ccccc6n2c5c31)C(=O)NC4`: the residual activity in [1] worked out at 131%; in assay [2], 79%.

Regarding `N/C(=N\[N+](=O)[O-])N/N=C\c1ccc(-c2cccc([N+](=O)[O-])c2)o1`, the residual activity was 79% in [3]; 90% in assay [2]; 90% in assay [4]; 100% in [5]; 88% in [6].

Turning to `O=C1NC(=O)c2c1c1c3ccccc3n3c1c1c2c2ccccc2n1C1CCC3O1`, the residual activity in assay [7] was 94%; in assay [8], 92%; in assay [9], 100%; in [10] it was 100%; in assay [11], 96%; in assay [12], 94%.

Turning to `COc1cc(OC)c(/C=C2\C(=O)Nc3ccccc32)c(OC)c1`, the residual activity amounted to 84% in assay [3]; 103% in assay [13]; 105% in [14]; 128% in assay [7]; 101% in assay [8]; 94% in assay [9]. In addition, the residual activity is 94% in assay [10]; 95% in assay [11]; 84% in assay [12]; 100% in assay [15]; 88% in assay [16]; 124% (inactive) in [17]. In addition, the residual activity was 107% in assay [1]; 86% in assay [2]; 82% in [4]; 106% in assay [6]; 92% in assay [18].
